# Bioassay records as filed in PubChem.
# EWS-Fli inh: EWS/Fli-driven NR0B1 reporter inhibitors, primary screen, A673 cells, NR0B1 luciferase, luminescence, MLPCN library; viability-normalised; inhibition, % at 12.6 µM; 0.67% of 350,000 active; AID 651661, 2012;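 active means mean inhibition of at least 50% after viability correction, with every replicate also passing that limit; inconclusive means mean reaches 50% but only one of two replicates passes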;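 further: firefly luciferase signal divided by Alamar Blue viability fluorescence both relative to DMSO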
# miR122 inh: miR-122 Renilla sensor signal increase in Huh7, primary screen, miR-122 inhibitor project, cell-based, single point, plate reader. Huh7 miR-122 Renilla luciferase sensor, 48 h; neutral wells = 0, positive control = 100. AID 602342, 2012. 0.3% of 340,000 active. activation (reporter increase), % at 12.5 µM;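 active means mean replicate activation score at least 90 and every replicate individually at or above 90; inconclusive means only one of the two criteria met; inactive means neither criterion met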;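 further: higher luciferase means less miR-122 activity so hits act as miR-122 inhibitors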
# PAX8 inh HTS: inhibitors of PAX8-driven TPO luciferase reporter, primary screen, RMG-I cells, single concentration. SteadyGlo, 24 h. inhibition, % at 12.6 µM. 1.2% of 360,000 active. AID 652154, 2013;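 active means mean replicate inhibition at least 60% with every replicate also reaching 60%; inconclusive means only one of the two criteria is met; inactive means mean below 60% and not all replicates reaching 60%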;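 further: luciferase light reporting Pax8 driven TPO promoter activity; plate controls were median of neutral control wells for no effect and mitoxantrone controls for full effect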
# Statin myotox sup: suppressors of statin myotoxicity in C2C12 myotubes, primary screen, cell-based, single point, plate reader; C2C12 myotubes + simvastatin, ATP luminescence, 48 h; scaled: DMSO 0, geranylgeraniol control 100; rescue of ATP level, % at 7.49 µM; 0.78% of 330,000 active;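 active means mean ATP rescue above about 67%, or every replicate alone reaching that limit, limit read from the data, passing the limit was not always enough; inconclusive means no clear call, values can overlap the other calls; inactive means mean under the limit and some replicate under it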;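 further: myotubes were challenged with 10 µM simvastatin during compound exposure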
# Env fusion inh: inhibitors of HIV-1 Env-driven cell-cell fusion, primary screen, HeLa-JRFL effector, CEM21 target cells, luciferase; inhibition, % at 12.3 µM; 1.1% of 360,000 active; AID 651610, 2012;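 active means mean replicate inhibition score of at least 50 and every replicate individually at or above 50; inconclusive means only one of the two criteria met; inactive means mean below 50 and not all replicates reaching 50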;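 further: 0% = plate neutral controls and 100% = maraviroc near 300 nM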
# GSIS activator: GLuc luminescence reporter in INS-1E cells, primary screen for activators of glucose-dependent secretion of insulin | AID 743287, 2014 | 0.61% of 370,000 active | INS-1E GLuc reporter insulin secretion, 2-3 h | activation, % at 16.6 µM;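 active means lowest replicate activation of at least 40%, so every replicate reaches that level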;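 further: 0% = median of neutral control wells and 100% = median of IBMX positive control wells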
# * = called active by the depositor; ? = inconclusive; . = no result shown; ! = not confirmed by another sample; [ ] = dose if it differs, or a comment. Shown are actives, neighbours in structure and some others; about 3.1% of the full set was active somewhere.
SMILES,EWS-Fli inh,miR122 inh,PAX8 inh HTS,Statin myotox sup,Env fusion inh,GSIS activator
CC1CCN(C(=O)CSc2nnc(CNC(=O)COc3ccc(Cl)cc3)o2)CC1,.,6.7,20.9,96.4*,18.9,.
O=C(C[C@H]1CC[C@H]2[C@@H](COC[C@H](O)CN2Cc2cccc(C(F)(F)F)c2)O1)NCCc1ccccc1,10.2,-5.3[16.7 µM],9.6,-16.7,.,-18.1
CC(C)NC(=O)Nc1ccc2c(c1)CC(=O)N([C@@H](C)CO)C[C@H](C)[C@@H](CN(C)Cc1ccc(Oc3ccccc3)cc1)O2,16.4,-10.1[16.7 µM],9.7,28.2,.,-29.6
Cc1c(NC(=S)N/C(=N/S(=O)(=O)c2ccccc2)c2ccccc2)c(=O)n(-c2ccccc2)n1C,-8.7,2.8,1.8,-8.0,14.1,43.5*
C[C@@H]1CCCCO[C@@H](CN(C)C(=O)C2CCCCC2)[C@H](C)CN([C@H](C)CO)C(=O)c2cc(NC(=O)Nc3ccc4c(c3)OCO4)ccc2O1,15.8,-6.7[16.7 µM],.,.,12.1[16.7 µM],1.9
CCOc1ccccc1OCCOCCOc1c(Cl)cccc1Cl,.,.,-15.8,.,20.4,-14.4
COc1ccccc1C(=O)N1CCC(C(=O)c2ccc(F)cc2)CC1,.,-4.6,.,83.8*,?,4.0
O=C(N[C@@H]1CC[C@@H](CCNS(=O)(=O)c2ccc(Cl)cc2)O[C@H]1CO)c1cnccn1,2.4,.,5.1,-15.4,8.3[16.7 µM],11.1
CCNC(=O)[C@H]1[C@H](CO)[C@H]2Cn3c(ccc(-c4ccccc4F)c3=O)[C@H]2N1C(=O)CC,3.4,.,.,-5.5,.,7.6
COC(=O)c1cc(C(=O)N2CCN(c3ccccc3OC)CC2)cc([N+](=O)[O-])c1,55.4*,.,46.7,.,-164.2,-0.7
C[C@H]1CN([C@@H](C)CO)C(=O)c2cccc(N(C)C)c2O[C@@H]1CN(C)Cc1ccc(C(F)(F)F)cc1,5.6,29.6[16.7 µM],6.0,47.0,19.4[16.7 µM],-17.5
COc1ccc(C(=O)CCS(=O)(=O)c2ccc(C)cc2)cc1OC,-2.4,.,96.4*,-7.8,.,22.4
O=C(COC(=O)c1ccco1)Nc1cccc(S(=O)(=O)N2CCCCC2)c1,6.1,.,6.2,6.2,.,-8.6
C[C@H](CO)N1C[C@H](C)[C@@H](CN(C)CC2CC2)Oc2c(NC(=O)CCC(F)(F)F)cccc2C1=O,.,.,.,.,.,-0.2
O=C(Cn1c(C(F)(F)F)nc2ccccc21)c1ccc(Cl)cc1,.,0.8,.,9.5,64.4*,.
CCCN1C[C@H](C)[C@@H](OC)CN(C)C(=O)c2cc(NC(=O)c3ccno3)ccc2OC[C@@H]1C,-5.9,.,-14.0,2.9,5.9[16.7 µM],-2.1
CCOc1ncnc2c1[nH]c1ccccc12,-22.6,-7.4,-44.6,130.9*,-5.4,24.6
Cc1ccc(Nc2nc(N)nc(CCl)n2)cc1,71.1*,-23.6,105.2*,.,-25.8,-1.6
Cc1csc(-c2nc3ccccc3n2C(C(=O)NC(C)(C)C)c2ccccc2)c1 (configuration not stated),3.7,.,10.1,.,56.9*,-27.7
Cc1nn(-c2ccc3ccccc3c2)c(=O)c2ccccc12,-45.2,3.6,-71.6,.,-28.4,-2.7
CC1=C(C(=O)Nc2ccccc2C)C(c2ccc(C)o2)N2C(=O)CSC2=N1 (configuration not stated),9.8,-0.5,.,78.4*,.,-6.7
CCCNC(=O)C[C@@H]1CC[C@H]2[C@@H](COC[C@H](O)CN2C(=O)Nc2c(C)noc2C)O1,-6.8,3.4[16.7 µM],-19.4,-14.8,.,12.3
Cc1sc2ncn(CC(=O)NC3CCCCC3)c(=O)c2c1C,5.7,.,-9.4,-7.0,-2.8,.
O=C(COC(=O)c1cc([N+](=O)[O-])ccc1N1CCOCC1)Nc1ccc(Cl)cn1,.,.,61.4*,-19.3,-164.5,14.6
CC=Cc1ccc2n(c1=O)C[C@@H]1[C@@H](CO)[C@H](C(=O)NCc3ccccn3)N(CC3CC3)[C@H]21 (mixture of isomers),3.8,.,.,3.2,.,6.4
SMILES,EWS-Fli inh,miR122 inh,PAX8 inh HTS,Statin myotox sup,Env fusion inh,GSIS activator
S=C(NN=C(C1CC1)C1CC1)Nc1ccccc1,.,3.3,.,142.5*,-23.1,.
CCOc1ccc(Nc2nc(N)nc(CN3CCN(c4ccccc4F)CC3)n2)cc1,-6.3,-4.4,-22.2,.,14.3,-7.2
CO[C@@H]1CN(C)C(=O)c2ccc(NC(=O)NC(C)C)cc2OC[C@H](C)N(Cc2ccccc2)C[C@@H]1C,5.3,-2.2[16.7 µM],.,12.9,.,-18.0
CC(C)(C)c1ccc(N/N=C(\C#N)S(=O)(=O)C(C)(C)C)cc1,13.0,.,25.8,.,25.9,-8.8
C[C@@H]1CN([C@@H](C)CO)C(=O)c2cc(NC(=O)Nc3ccc(C(F)(F)F)cc3)ccc2O[C@@H](C)CCCCO[C@@H]1CN(C)S(=O)(=O)c1cccs1,-0.2,1.5[16.7 µM],-11.4,-2.6,-11.6[16.7 µM],25.2
Nc1cc(-c2ccccc2)nn1S(=O)(=O)c1ccc(F)cc1,14.8,-4.0,18.0,33.0,79.3*,8.0
CN(Cc1ccccc1)c1ncnc(N)c1[N+](=O)[O-],-6.5,.,-19.1,.,?,44.2*
O=C(OCc1cccc(Cl)c1)c1cc([N+](=O)[O-])ccc1N1CCOCC1,-6.5,6.2,74.5*,-15.5,-272.8,-2.9
C[C@@H](O)C#Cc1ccc2c(c1)O[C@H](CN(C)Cc1ccc(-c3ccccc3)cc1)[C@@H](C)CN([C@@H](C)CO)S2(=O)=O,-1.0,-32.2[16.7 µM],102.6*,-80.4,.,-7.4
C/C(N)=C(/C#N)C(=O)CSc1nc(C2CCCCC2)n(-c2ccccc2)n1,-2.4,-1.2,6.8,0.9,67.5*!,2.3
COc1ccccc1NS(=O)(=O)c1cccc(C(=O)N/N=C/c2ccc([N+](=O)[O-])o2)c1,49.8,12.5,93.0*,16.6,-4.3,-15.9
O=C(C[C@H]1C[C@@H]2c3cc(NS(=O)(=O)c4ccc(F)cc4)ccc3O[C@@H]2[C@H](CO)O1)N1CCc2ccccc2C1,-2.1,-2.5[16.7 µM],-2.7,2.4,22.7[16.7 µM],-23.6
CCOC(=O)C1=C(C)Nc2nc(SCc3cccnc3)nn2C1c1ccc(OC)cc1 (configuration not stated),7.6,-3.2,11.6,3.6,61.5*,5.8
COCCN1Cc2cccc(C(=O)NCc3ccccc3OC)c2C1=O,.,17.8,.,8.0,.,54.8*
COc1cc2c(cc1OC)-c1cc(N3CCc4ccccc43)nc(=O)n1CC2,9.9,.,7.3,.,11.5,42.8*
COc1ccc(COc2cc(-c3cccc(OC)c3)nc3ccc(NC(=O)c4ccc(N(C)C)cc4)cc23)cc1,.,35.9,.,.,.,.
COCCNc1nc(Oc2ccccc2)c2sccc2n1,-3.8,0.8,-7.6,-10.6,13.3,21.6
CCCCCCCCN1C(=O)[C@@H](CC(=O)N2CCCC2)C[C@@]2(C(=O)OC)C1=C[C@H](C1CCCC1)O[C@@H]2C,34.2,.,5.1,.,19.3,112.0*
O=C(c1cccc(S(=O)(=O)N2CCCCCC2)c1)N1CCN(c2ccccc2F)CC1,.,16.3,9.2,.,-3.5,-50.4
COc1ccc(NC(=O)Nc2ccc3c(c2)C(=O)N([C@@H](C)CO)C[C@@H](C)[C@@H](CN(C)Cc2ccc(C(F)(F)F)cc2)O3)cc1,3.1,0.1[16.7 µM],104.8*,-39.2,?,-7.0
Cc1ccc2c(c1)C(=O)N1[C@H]3c4cc(C)ccc4OC[C@@H]3[C@H](c3ccccc3)[C@]1(C)C(=O)N2,49.4,-8.4,25.6,8.4,17.3,-26.8
C[C@H](CO)N1C[C@H](C)[C@@H](CN(C)C(=O)[C@H](Cc2ccccc2)N(C)C)OCc2ccccc2-c2c(n(C)c3ccccc23)C1=O,0.0,.,-12.1,.,60.3*[16.7 µM],4.7
COc1ccc(N2C(=O)CC(Sc3nc(C)cc(C)c3C#N)C2=O)cc1 (configuration not stated),.,.,.,-2.9,-24.6,63.1*
